Measured values reported in PubChem BioAssay AID540276 (National Center for Advancing Translational Sciences (NCATS), 2011).
“And” between values parts separate entries of the source, which are not always exact repeats. Equal values may be shown once. Among all 300,000 compounds or so, about 5,400 (1.8%) were called active. About 28% were inconclusive and are not listed. Calls follow the shape of the full dose curve; tested in HEK293 cells. What follows is part of a selection rich in actives, with near analogues and random picks from the rest. More than one record can exist for a structure, and the calls need not agree.

Assay: qHTS for inhibitors of binding or entry into cells for Marburg Virus
Conditions: Marburg virus pseudotyped entry inhibition, cell reporter; series mostly up to 37.8 µM; activity change, negative = inhibition: at the top concentration
% is scaled to controls: 0 for no effect and ±100 for the full control effect; potency is read from the fitted curve at half-maximal effect.

Structure (SMILES)	Potency	activity change, negative = inhibition
O=C(CNC(=O)C1COc2ccccc2O1)N/N=C/c1cc(Br)c(O)c(Br)c1 (configuration not stated)	–	-3.34% [at 46.1 µM] (inactive)
CC1(C)C(=O)CCC2(C)C1=CCC1C2C(=O)CC2(C)C1CCC2(O)C(=O)CO (configuration not stated)	–	-26.4% (inactive)
COC(=O)N(C)C1=C(C(=O)N2CCOCC2)CCCC1	–	-9.8% (inactive)
CCOc1ccc(C(O)Cc2nc3ccccc3n2C)cc1 (configuration not stated)	–	14.5% (inactive)
CC(C)Oc1ccc(Oc2ccc(C(F)(F)F)cn2)cc1	–	23.2% [at 46.1 µM] (inactive)
CCOC(=O)C1CCN(C(=O)CN2C(=O)c3cccnc3Oc3ccc(C)cc32)CC1	–	17.4% [at 46.1 µM] (inactive)
O=C(Nc1nnc(-c2ccccc2)o1)c1cccc(S(=O)(=O)N2CCOCC2)c1	12.6 µM (active)	–
COc1ccccc1C(=O)NCCC(=O)NCC(c1ccco1)N1CCCCC1 (configuration not stated)	–	0.853% (inactive)
O=C(CN(CC1CCCO1)C(=O)CNS(=O)(=O)c1ccc(Cl)cc1)NCc1ccccc1 (configuration not stated)	–	-28.2% [at 46.1 µM] (inactive)
CCCOc1ccccc1C1CC(=O)Nc2cc3c(cc21)OCO3 (configuration not stated)	6.31 µM (active)	–
O=C(COC(=O)c1ccccc1C(=O)N1CCN(c2ccccc2)CC1)NCc1ccccc1	–	-18.8% (inactive)
COC(=O)C1CCCCN1C(=O)c1ccc(OC2CCN(C(C)=O)CC2)c(OC)c1 (configuration not stated)	–	7.23% (inactive)
CC(C(=O)c1ccc(-c2ccccc2)cc1)[n+]1cccc(Br)c1 (configuration not stated)	–	-1.4% [at 46.1 µM] (inactive)
O=C(COC(=O)c1ccc(Oc2ccccc2)cc1)Nc1nnc(-c2ccccc2)o1	–	-22% (inactive)
Oc1ccc(N2CCN(C(=S)NCc3ccccc3)CC2)cc1	3.16 µM (active)	–
CC(C)(C)NC(=O)NC(=O)COC(=O)Cc1ccc(Cl)cc1Cl	–	-0.511% [at 46.1 µM] (inactive)
C=CCN1CCN(C(=O)CCCc2ccccc2)CC1	2.51 µM (active)	–
O=C1CC(c2ccccc2)C(=O)N2C(=O)CC(c3ccccc3)C(=O)N12 (configuration not stated)	–	1.53% [at 46.1 µM] (inactive)
NC(=O)c1ccc(N2CCCC2)nc1	–	-7.25% [at 46.1 µM] (inactive)
COc1ccc(Cl)cc1NS(=O)(=O)c1cccc(C(=O)NC2CCC(O)CC2)c1 (configuration not stated)	–	2.44% (inactive)
COc1ccc(S(=O)(=O)N2CCC(C(=O)NCc3ccco3)CC2)cc1C	–	3.65% [at 46.1 µM] (inactive)
Clc1ccc(Nc2ncnc3c2nnn3Cc2ccccc2)cc1	–	1.6% [at 46.1 µM] (inactive)
COc1cc(CN2CC(C)CC(C)C2)cc([N+](=O)[O-])c1O (configuration not stated)	–	6.01% (inactive)
N=c1n(CCc2ccccc2)c2ccccc2n1Cc1ccccc1F	5.17 µM (active)	–
Cc1ccc(C(=O)Nc2ccc3c(c2)OCCO3)cc1S(=O)(=O)N1CCOCC1	–	6.93% (inactive)
Cc1cc(C)nc(N/N=C/c2ccncc2)n1	–	-5.04% (inactive)

Structure (SMILES)	Potency	activity change, negative = inhibition
CCCCCOc1ccc(CSC2=NCCN2)cc1[N+](=O)[O-]	–	-35.4% (inactive)
CCOc1cc(C=NNC(=O)CCCC(=O)NN=Cc2ccc(O)c(OCC)c2)ccc1O	–	14.1% (inactive)
Cc1cc(NC(=O)CSc2nnc(-c3ccco3)n2N)no1	–	-29.8% (inactive)
COCCCn1c(SCC(=O)Nc2ccccc2)nnc1-c1ccncc1	–	-0.876% [at 46.1 µM] (inactive)
Cc1cc(F)ccc1NC(=S)NCCc1ccccc1	–	6.16% [at 46.1 µM] (inactive)
CCOC(=O)N1CCC(N2Cc3cccc(C(=O)Nc4ccc(S(=O)(=O)N(CC)CC)cc4)c3C2=O)CC1	–	21.7% [at 46.1 µM] (inactive)
O=C1COc2ccc(C(=O)COC(=O)CCOc3ccccc3)cc2N1	–	-20% (inactive)
O=C(Cn1c(-c2ccccn2)nc2ccccc21)NCCN1CCOCC1	–	-0.271% (inactive)
CC1CCN(C(=O)CCc2nnc3ccc(NCc4ccco4)nn23)CC1	3.16 µM (active)	–
Cc1ccccc1CN1CCNC(=O)C1CC(=O)NCCC1=CCCCC1 (configuration not stated)	–	-26% (inactive)
COc1cc(-c2noc(C3CCCN(S(=O)(=O)c4cccc(Cl)c4)C3)n2)cc(OC)c1OC (configuration not stated)	inactive and 9.2 µM (active)	–
CCOC(=O)C1CCCN(CCSc2ccc(C)cc2)C1 (configuration not stated)	–	-4.16% (inactive)
CC12CCCCC1=CC(=O)CC2 (configuration not stated)	–	8.83% (inactive)
COc1ccc(-c2[nH]ncc2CN(C)Cc2cccnc2)c(F)c1	–	-0.344% (inactive)
C/C(=N\Nc1ccccc1)c1cccs1	–	7.15% [at 46.1 µM] (inactive)
Cc1cccc(NS(=O)(=O)c2ccc([N+](=O)[O-])cc2)n1	–	4.08% (inactive)
CCOC(=O)Cc1[nH]nc2c1[C@H](c1cc(OC)ccc1OC)C(C#N)=C(N)O2	inactive	–
CCN1CCN(c2nc(Nc3cccc(F)c3)nc(N)c2[N+](=O)[O-])CC1	12.6 µM (active)	–
O=C(NCC(=O)N1CCN(c2ccccc2F)CC1)c1cccs1	–	29.6% (inactive)
CN(Cc1ccccc1)C(=O)COC(=O)/C=C/c1ccc2c(c1)OCO2	–	25.9% (inactive)
CCN(CC)c1ccc(/C=N/Nc2nc(C)cc(C)n2)c(O)c1	6.51 µM (active)	–
O=C(c1ccc2c(c1)N(Cc1ccccc1)C(=O)c1ccccc1S2(=O)=O)N1CCCC1	–	-4.79% [at 46.1 µM] (inactive)
COc1cc(-c2cc(C(=O)OCC(=O)Nc3ccc4c(c3)OCO4)c3ccccc3n2)cc(OC)c1OC	–	-0.942% (inactive)
CCOC(=O)c1sc2nc(CSc3ccccc3)[nH]c(=O)c2c1C	8.91 µM (active)	–
CC(C)(C)c1cc(C(=O)NN)n(Cc2ccc(Cl)cc2Cl)n1	11.2 µM (active)	–
C#CCOCCOCCOCCNc1nc(N2CCN(C(=O)Cn3cc(CCO)nn3)CC2)nc(N2CCN(C(=O)Cn3cc(CCCN=C(N)N)nn3)CC2)n1	–	-4.16% (inactive)
